Compounds with a hit are over-represented: about 3.6% of the library has one in this group of screens.
FUS suppressor: qHTS for Suppressors of FUS Proteinopathy: Primary screen using FUS-linked yeast assay. 390,000 tested, 0.24% active. Potency, µM (doses to about 76.6 µM), actives largely listed as activators. S. cerevisiae FUS-expressing, growth rescue, OD600, 24 h. AID 1347120, 2019;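 note: plate controls were DMSO vehicle for no effect and reference control for full effect; nearly all actives have a fitted effect of over 55% in size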
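Compound concentration series was pinned onto galactose-induced FUS-expressing yeast seeded at OD 0.005. Plates sat 24hr at 30C; absorbance at 600 nm gave growth. DMSO served as background control.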
aSyn yeast inh: qHTS of alpha-syn Inhibitors; AID 652106, 2013; Potency, µM (highest dose often 46.1 µM), without a hit: at the top dose growth rescue (activation), most hits filed as activators; Yeast expressing alpha-synuclein, growth rescue, BacTiter-Glo, 24 h; 370,000 tested, 0.14% active; note: % of control where 0% means no effect; nearly all actives have a fitted effect of over 65% in size
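Readout is rescue of growth in alpha-synuclein-expressing yeast, so inhibitors of toxicity appear as activators. Growth after 24 hr at 30 deg C in galactose medium is quantified by luminescence.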
Mm-Cpn inhibitor: Inhibitors of TCP-1 ring complex (TRiC) of Methanococcus maripaludis (MmCpn): qHTS. Chaperonin Mm-Cpn (Methanococcus maripaludis). purified Mm-Cpn ATPase, ADP Transcreener TR-FRET. Potency, µM (top dose mostly 76.9 µM), inactives show at the top dose activity, negative = inhibition, most hits filed as inhibitors. AID 504842, 2011. 330,000 tested, 0.031% active; note: % is set by controls: 0 for no effect and ±100 for the full control effect; nearly all actives have a fitted effect of over 80% in size
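Compound-treated chaperonin, 25 nM final, turns over 10 uM ATP at 37°C for 30 min following a 10 min preincubation; ADP generated competes with ADP-d2 for Eu-cryptate antibody, lowering FRET.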
TDP-43 yeast inh: qHTS of TDP-43 Inhibitors. TDP-43 expressing yeast growth rescue, BacTiter-Glo, 24 h. Potency, µM (highest dose often 46.1 µM), without a hit: top-dose growth rescue (activation), most hits filed as activators. 410,000 tested, 1.8% active. AID 652104, 2013; note: % of control where 0% means no effect; nearly all actives have a fitted effect of over 50% in size
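Galactose-induced TDP-43 yeast, OD600=0.02, compound pinned; 24 hr, 30 deg C; BacTiter-Glo luminescence for growth. Inhibitors of TDP-43 toxicity read as activators.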
ClpP mod: qHTS Assay for Activators of ClpP | ATP-dependent Clp protease proteolytic subunit (Bacillus subtilis (strain 168)), P80244 | purified B. subtilis ClpP, FRET peptide cleavage, 20 min | Potency, µM (doses to about 57.5 µM), for the others: at the top dose activity change, negative = active | 340,000 tested, 1.9% active; active = well fitted falling curve with a large enough effect; inconclusive = small, poorly fitted or top-dose-only effect; inactive = no such curve, though single readings can be large or run the other way; note: the source files actives as falling curves though it sought activators and does not explain the sign; nearly all actives have a fitted effect of over 65% in size
Target sequence (P80244 whole entry, looked up): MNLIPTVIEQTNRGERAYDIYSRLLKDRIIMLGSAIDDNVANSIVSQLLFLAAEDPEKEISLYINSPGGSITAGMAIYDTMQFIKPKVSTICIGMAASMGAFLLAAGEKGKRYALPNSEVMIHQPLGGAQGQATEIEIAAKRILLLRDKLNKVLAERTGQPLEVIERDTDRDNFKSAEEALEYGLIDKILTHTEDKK
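FRET quenching reversal measured ClpP activation: 10 microg/mL B. subtilis ClpP at pH 8 with the FRET-FV decapeptide, read at 430 nm after 320 nm excitation. The 20-min minus 0-min signal was scaled between DMSO/no-enzyme wells and ADEP (5.8 microM final).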
Abeta yeast res: qHTS for compounds that reverse cellular toxicity of Amyloid beta (A-beta) peptide in yeast: Primary Screen | AID 1347071, 2019 | Potency, µM (doses to about 46.1 µM), usual class: activators | 410,000 tested, 0.063% active | yeast expressing A-beta42, growth rescue, OD600, 48 h; response scale: 0% DMSO, 100% iron-clioquinol control; note: nearly all actives have a fitted effect of over 55% in size
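Growth rescue measured by 600 nm absorbance after 48 h yeast culture at 30 C with compound. Values normalized between DMSO and an equimolar ferric chloride plus clioquinol control.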
Starred values were filed as active, the others as inactive; i = inactive; u = inconclusive; x = no result shown; [ ] = another dose, or the depositor's remark. Unless noted, calls come from the whole dose curve; as a rule, active = well fitted curve in the direction sought with a large enough effect; inconclusive = small, poorly fitted or top-dose-only effect, or another doubt; inactive = no such curve, though single readings can be large; an effect the other way counts as inactive or inconclusive. Potency is the fitted concentration of half-maximal effect.

SMILES | FUS suppressor | aSyn yeast inh | Mm-Cpn inhibitor | TDP-43 yeast inh | ClpP mod | Abeta yeast res
O=C(CSc1nncn2c1cc1sccc12)Nc1ccc(Br)cc1F | i | x | x | 0% | 5% | i
CCOc1ccc(C2c3[nH]c4ccccc4c3CCN2C(=O)CSc2ccccc2)cc1 (stereo not drawn) | u | x | x | -2% | -2% | i
CC(C)c1nn2c(=O)cc(COC(=O)c3ccccc3NC(=O)c3cccs3)nc2s1 | i | x | x | 18% | 0% | i
O=C(Oc1ccc2ccccc2c1)C1CCC1 | i | -5% | 0% | x | x | i
CC1=C(C(=O)OC2CCCCC2)C(c2ccccc2)NC(=O)N1 (stereo not drawn) | i | 12% | -1% | -5% | 2.8µM* | i
Cc1c2cnn(CC(=O)N3CCN(c4ccccc4)CC3)c(=O)c2c(C)n1Cc1ccc(F)cc1 | i | x | x | 10% | -3% | i
O=C(Nc1ccccc1Cl)c1cc(C2CCCN(C(=O)C3CCCCC3)C2)on1 (stereo not drawn) | i | 14% | x | 16µM* | 0% | i
COc1ccc(CN2CCN(c3cc(C)nc4c5c(C)cc(C)nc5nn34)CC2)cc1F | x | -2% | -3% | 7% | 11µM* | i
O=C(COc1ccccc1Cl)Nc1ccc(-c2nc3ccccc3s2)cc1 | i | 3% | x | 11% | u | i
CCc1c(C(=O)NCCc2ccc(N3CCCCC3)cc2)[nH]c2ccc(Cl)cc12 | x | -12% | x | x | x | x
COc1ccc2cc(C(=O)NCc3ccc4c(c3)CCN4C(=O)c3ccc(F)cc3)[nH]c2c1 | i | x | x | 16µM* | 1% | i
O=C(NC(=S)Nc1ccccc1N1CCCCC1)c1ccco1 | i | 2% | -2% | 35µM* | 1% | i
Cc1ccc(OCC(=O)Nc2ccc(S(=O)(=O)N3CCCCC3)cc2)c([N+](=O)[O-])n1 | i | 1% | -4% | -18%[0.397 µM] | x | i
CC1(C)NC(=O)N(CCCCOc2ccc(Cl)cc2)C1=O | i | 11% | 1% | -13% | -1% | i
COc1cc(OC)c(NC(=O)c2c3c(nc4ccccc24)C(=O)N(C2CCCCC2)C3)cc1Cl | i | x | x | 23% | 1% | i
CCOc1ccc(N/C=C/C(=O)c2ccc(OC)c(OC)c2)cc1 | i | u | -2% | 16µM* | 0% | i
COc1cc(C(O)c2nc(/C=C/c3ccccc3)cs2)ccc1F (stereo not drawn) | i | 4% | x | 22µM* | -13% | i
CCOC(=O)c1cnc2ccc(OCC)cc2c1NCc1ccccc1OC | i | 3% | -1% | 14% | 22µM* | i
COc1cc2c(=O)n(Cc3ccccc3)c(=O)n(CC(=O)NCCc3ccccc3)c2cc1OC | i | 4% | 3% | -1% | 28µM* | i
COc1ccc(NC(C)c2cc(Cl)ccc2O)cc1 (stereo not drawn) | i | 0% | 2% | 6% | 3.2µM* | i
CCOc1ccc(NC(=O)N2CC=C(c3c[nH]c4ccccc34)CC2)cc1 | i | x | x | 2% | -19% | i
Cc1ccc(CNC(=O)c2cnn3c(C)c(Cc4c(F)cccc4Cl)c(C)nc23)cc1 | i | x | x | 31% | u | i
Cc1cc2c(SCC(=O)NC3CCCCC3)ncnc2s1 | i | 5% | -3% | 1% | x | i
CCOC(=O)c1ccc(NC(=O)Nc2ccc3snnc3c2)cc1 | i | 1% | x | 8% | -3% | i
CN(C)C(=O)COc1ccc2ccc(=O)oc2c1 | i | 6% | -2% | 7% | 32µM* | i
SMILES | FUS suppressor | aSyn yeast inh | Mm-Cpn inhibitor | TDP-43 yeast inh | ClpP mod | Abeta yeast res
Cc1ccccc1NC(=O)CNc1ccccc1C(=O)NCc1ccco1 | i | 8% | -1% | u | u | i
O=C(COC(=O)c1cc(-c2ccccc2)nc2ccccc12)NC1CC1 | u | -1%[1.84 µM] | -4% | 35µM* | 3% | i
COc1ccc(CC(=O)Nc2ccc(F)c(S(=O)(=O)N3CCOCC3)c2)cc1 | i | 0% | x | 5% | x | i
Cc1ccc(-c2cc(C(=O)N(Cc3ccc(C(C)(C)C)cc3)Cc3ccco3)no2)cc1 | i | x | x | -11% | -1% | i
CCCOc1ccc(N/C=C/C(=O)c2ccc(OC)c(OC)c2)cc1 | i | 16% | 1% | 6% | x | i
COc1ccc2c(C)cc(=S)[nH]c2c1 | i | 2% | u | 13µM* | x | i
Cn1nc(C(C)(C)C)cc1NC(=O)C1(C)CCN1C(=O)C1(c2ccccc2)CC1 (stereo not drawn) | i | 9% | x | u | 0% | i
COc1ccccc1CNC(=O)CCc1c(C)nn(-c2ccc(N3CCCC3)nn2)c1C | i | x | x | 1% | 0% | i
Cc1nn(C(C)C(=O)Nc2cccc(F)c2)c(=O)c2c1sc1ccccc12 (stereo not drawn) | i | x | x | -10% | -15% | i
C=CC(=O)N1C/C(=C/c2ccccc2)C(=O)/C(=C\c2ccccc2)C1 | x | -48% | x | -41% | 32µM* | i
Cc1cc(C)cc(OCC(=O)N2CCC(c3nc4ccccc4o3)CC2)c1 | i | x | x | 22µM* | 0% | i
COc1cc([C@H]2OC[C@H]3[C@@H]2CO[C@H]3c2ccc(O)c(OC)c2)ccc1O | i | 1% | 0% | 20% | 1% | i
COc1ccccc1N1CCN(c2ncnc3c2c(-c2ccccc2)cn3-c2cccc(C)c2)CC1 | i | x | x | 1% | 11µM* | i
Cc1ccc2cccc(NC3OC(=O)c4ccccc43)c2n1 (stereo not drawn) | i | -7% | 2% | 1% | 0% | i
CC(=O)N1c2ccc(S(=O)(=O)N3CCN(c4ccc(C)cc4C)CC3)cc2CC1C (stereo not drawn) | i | x | x | 4% | -1% | i
Cc1cc2n(n1)C(c1cn(-c3ccccc3)nc1C)Nc1ccccc1-2 (stereo not drawn) | i | 3% | -12% | 12% | 2.5µM* | i
COc1ccc(CN(Cc2cccn2C)C(=O)c2cc3cc(OC)ccc3[nH]2)cc1 | i | -11% | 45µM* | 8% | -3% | i
O=c1ccsn1Cc1ccccc1 | x | 0% | 0% | 10µM* | -2% | i
Clc1cccc(N2CCN(c3c4c(nc5nncn35)CCC4)CC2)c1 | i | x | x | 18µM* | -1% | i
Cn1cc(C(C[N+](=O)[O-])c2ccccc2)c2ccccc21 (stereo not drawn) | i | 12% | -16% | 13µM* | 1% | i
CCOC(=O)c1nc(NCCc2ccccc2)sc1C | i | -17% | -6% | 13µM* | 1% | i
CCCCCS(=O)(=O)c1oc(-c2cccs2)nc1S(=O)(=O)c1ccc(C)cc1 | i | x | x | 11% | -16% | i
